{"source": "PubChem BioAssay (Tox21)", "note": "Records with an inconclusive call do not appear. Calls of active or inactive are those of the source. Calls come from the whole dose curve; as a rule, active = well fitted curve in the direction sought with a large enough effect in the repeat runs; inconclusive = weak or mixed curves; inactive = no such curve, though single readings can be large; an effect the other way counts as inactive or inconclusive. % is set by controls: 0 for no effect and ±100 for the full control effect.", "data": [{"test": "qHTS assay for small molecule disruptors of the mitochondrial membrane potential (AID 720635); note: potency is the fitted concentration of half-maximal effect", "details": "HepG2 mitochondrial membrane potential, Mito-MPS dye ratio; series mostly up to 83.2 µM; ratio activity, negative = MMP loss: at the top concentration", "how_it_was_run": "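HepG2 cells (2,000/well) attached overnight at 37C, then took compound for 1 hr at 37C, 5% CO2. Mito-MPS dye was added for 30 min; fluorescence was read at 490/535 nm (monomers) and 540/590 nm (aggregates).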", "values": [{"molecule": "N#CCCN(CCO)CCO", "ratio activity, negative = MMP loss": "6.41% (inactive)"}, {"molecule": "C/C=C/C=C/C=O", "ratio activity, negative = MMP loss": "18.5% (inactive)"}, {"molecule": "CCC(C)COC(C)=O", "note": "(stereo unspecified)", "ratio activity, negative = MMP loss": "17.1% (inactive)"}, {"molecule": "Cc1cc(=O)c2c(O)c3c(O)cc(=O)c4c3c3c(cc(O)c1c23)C(C)(C)C=4O", "Potency": "473 nM (active)"}]}, {"test": "qHTS assay to test for compound auto fluorescence at 590 nm (red) in HepG2 cells (AID 720674)", "details": "HepG2 autofluorescence, red 540/590 nm, 1 h; series mostly up to 91.3 µM; fluorescence, relative to Rose Bengal: at the top concentration", "how_it_was_run": "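Compound auto-fluorescence is scored relative to Rose Bengal sodium, measured at 540/590 nm in live HepG2 cultures after 1 hr compound contact (37 C, 5% CO2).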", "values": [{"molecule": "O=C1C(=O)c2ccccc2C(O)=C1C1CCC(c2ccc(Cl)cc2)CC1", "note": "(stereo unspecified)", "fluorescence, relative to Rose Bengal": "-0.463% [at 18.6 µM] (inactive)"}, {"molecule": "COc1ccccc1N1CCN(CC(O)COc2cccc3ccccc23)CC1", "note": "(stereo unspecified)", "fluorescence, relative to Rose Bengal": "0.471% [at 46 µM] (inactive)"}, {"molecule": "CN1CC(=O)N2[C@H](c3ccc4c(c3)OCO4)c3[nH]c4ccccc4c3C[C@@H]2C1=O", "fluorescence, relative to Rose Bengal": "-0.596% [at 46 µM] (inactive)"}, {"molecule": "O=C1c2ccccc2C(=O)C1c1nc2ccccc2c(Br)c1O", "fluorescence, relative to Rose Bengal": "0.197% (inactive)"}, {"molecule": "CCOC(=O)C1=C(C)NC(C)=C(C(=O)OC)C1c1cccc(Cl)c1Cl", "note": "(stereo unspecified)", "fluorescence, relative to Rose Bengal": "-0.0455% [at 46 µM] (inactive)"}, {"molecule": "O=[N+]([O-])c1ccc(O/N=C/c2cc(Br)c(O)c(Br)c2)c([N+](=O)[O-])c1", "fluorescence, relative to Rose Bengal": "0.0889% (inactive)"}, {"molecule": "C/C=C/C=C/C=O", "fluorescence, relative to Rose Bengal": "-0.432% (inactive)"}, {"molecule": "O=c1cc(-c2ccccc2)oc2ccc3ccccc3c12", "fluorescence, relative to Rose Bengal": "0.0428% (inactive)"}, {"molecule": "Nc1nc2ccc([N+](=O)[O-])cc2s1", "fluorescence, relative to Rose Bengal": "0.347% (inactive)"}, {"molecule": "Brc1cc(Br)c(Oc2cc(Br)c(Br)cc2Br)cc1Br", "fluorescence, relative to Rose Bengal": "-0.0866% [at 46 µM] (inactive)"}, {"molecule": "O=C1Cc2ccccc2N1c1c(Cl)cccc1Cl", "fluorescence, relative to Rose Bengal": "-0.37% (inactive)"}, {"molecule": "Cc1cc(O)ccc1O", "fluorescence, relative to Rose Bengal": "0.103% (inactive)"}, {"molecule": "CC1(C)[C@H](C(=O)O)N2C(=O)C[C@H]2S1(=O)=O", "fluorescence, relative to Rose Bengal": "-0.0374% [at 46 µM] (inactive)"}, {"molecule": "Cc1cc(=O)c2c(O)c3c(O)cc(=O)c4c3c3c(cc(O)c1c23)C(C)(C)C=4O", "fluorescence, relative to Rose Bengal": "3.03% [at 46 µM] (inactive)"}, {"molecule": "c1ccc2sc(SN(C3CCCCC3)C3CCCCC3)nc2c1", "fluorescence, relative to Rose Bengal": "0.191% [at 95.7 µM] (inactive)"}, {"molecule": "CCCCCCCCOc1ccc(C(=O)O)cc1", "fluorescence, relative to Rose Bengal": "0.266% (inactive)"}, {"molecule": "C[C@H]1c2cccc(O)c2C(O)=C2C(=O)[C@]3(O)C(O)=C(C(N)=O)C(=O)[C@@H](N(C)C)[C@@H]3[C@@H](O)[C@@H]21", "fluorescence, relative to Rose Bengal": "0.0159% [at 46 µM] (inactive)"}, {"molecule": "CCCC(C(=O)OCCN(CC)CC)(c1ccccc1)c1ccccc1", "fluorescence, relative to Rose Bengal": "-0.0357% [at 46 µM] (inactive)"}, {"molecule": "O=C(CCCN1CC=C(n2c(=O)[nH]c3ccccc32)CC1)c1ccc(F)cc1", "fluorescence, relative to Rose Bengal": "0.0527% [at 46 µM] (inactive)"}, {"molecule": "C=CCc1ccccc1OCC(O)CNC(C)C", "note": "(stereo unspecified)", "fluorescence, relative to Rose Bengal": "0.292% [at 46 µM] (inactive)"}, {"molecule": "N#CCc1ccc(Cl)cc1Cl", "fluorescence, relative to Rose Bengal": "-0.0329% (inactive)"}, {"molecule": "O=C(/C=C/c1ccccc1)OCCc1ccccc1", "fluorescence, relative to Rose Bengal": "0.156% (inactive)"}, {"molecule": "CC(C)(c1ccccc1)c1ccccc1", "fluorescence, relative to Rose Bengal": "0.0449% (inactive)"}, {"molecule": "CCOc1ccc(Cc2nccc3cc(OCC)c(OCC)cc23)cc1OCC", "fluorescence, relative to Rose Bengal": "0.4% [at 18.6 µM] (inactive)"}, {"molecule": "CCCCCCCCC(CCCCCC)C(=O)O", "note": "(stereo unspecified)", "fluorescence, relative to Rose Bengal": "-0.131% (inactive)"}, {"molecule": "CN1C(=O)c2ccccc2C1=O", "fluorescence, relative to Rose Bengal": "-0.551% (inactive)"}, {"molecule": "CC(=O)Oc1ccc([N+](=O)[O-])cc1CCl", "fluorescence, relative to Rose Bengal": "0.0841% (inactive)"}, {"molecule": "C=C(C)C(=O)OCCOCCOC(=O)C(=C)C", "fluorescence, relative to Rose Bengal": "-0.0009% (inactive)"}, {"molecule": "CC(=O)N/N=C/c1ccc([N+](=O)[O-])o1", "fluorescence, relative to Rose Bengal": "0.0009% [at 46 µM] (inactive)"}, {"molecule": "CC1(C)O[C@@H]2C[C@H]3[C@@H]4C[C@H](F)C5=CC(=O)C=C[C@]5(C)[C@H]4[C@@H](O)C[C@]3(C)[C@]2(C(=O)CO)O1", "fluorescence, relative to Rose Bengal": "0.174% [at 18.6 µM] (inactive)"}]}, {"test": "qHTS assay to test for compound auto fluorescence at 535 nm (green) in HepG2 cells (AID 720675)", "details": "green autofluorescence 485/535 nm, 1 h; series mostly up to 91.3 µM; fluorescence, % of fluorescein control: at the top concentration", "values": [{"molecule": "O=C1C(=O)c2ccccc2C(O)=C1C1CCC(c2ccc(Cl)cc2)CC1", "note": "(stereo unspecified)", "fluorescence, % of fluorescein control": "-0.0011% [at 18.6 µM] (inactive)"}, {"molecule": "COc1ccccc1N1CCN(CC(O)COc2cccc3ccccc23)CC1", "note": "(stereo unspecified)", "fluorescence, % of fluorescein control": "-0.292% [at 46 µM] (inactive)"}, {"molecule": "CN1CC(=O)N2[C@H](c3ccc4c(c3)OCO4)c3[nH]c4ccccc4c3C[C@@H]2C1=O", "fluorescence, % of fluorescein control": "0.0216% [at 46 µM] (inactive)"}, {"molecule": "O=C1c2ccccc2C(=O)C1c1nc2ccccc2c(Br)c1O", "fluorescence, % of fluorescein control": "0.234% (inactive)"}, {"molecule": "N#CCCN(CCO)CCO", "fluorescence, % of fluorescein control": "0.0574% (inactive)"}, {"molecule": "CCOC(=O)C1=C(C)NC(C)=C(C(=O)OC)C1c1cccc(Cl)c1Cl", "note": "(stereo unspecified)", "fluorescence, % of fluorescein control": "0.0936% [at 46 µM] (inactive)"}, {"molecule": "O=[N+]([O-])c1ccc(O/N=C/c2cc(Br)c(O)c(Br)c2)c([N+](=O)[O-])c1", "fluorescence, % of fluorescein control": "-0.0463% (inactive)"}, {"molecule": "C/C=C/C=C/C=O", "fluorescence, % of fluorescein control": "0.137% (inactive)"}, {"molecule": "O=c1cc(-c2ccccc2)oc2ccc3ccccc3c12", "fluorescence, % of fluorescein control": "-0.0604% (inactive)"}, {"molecule": "Nc1nc2ccc([N+](=O)[O-])cc2s1", "fluorescence, % of fluorescein control": "-0.135% (inactive)"}, {"molecule": "CCC(C)COC(C)=O", "note": "(stereo unspecified)", "fluorescence, % of fluorescein control": "-0.275% (inactive)"}, {"molecule": "CCOC(=O)OC(C)OC(=O)[C@@H]1N2C(=O)[C@@H](NC(=O)[C@H](N)c3ccccc3)[C@H]2SC1(C)C", "note": "(stereo partly specified)", "fluorescence, % of fluorescein control": "0.0265% [at 18.6 µM] (inactive)"}, {"molecule": "Brc1cc(Br)c(Oc2cc(Br)c(Br)cc2Br)cc1Br", "fluorescence, % of fluorescein control": "-0.0454% [at 46 µM] (inactive)"}, {"molecule": "C[C@@H]1CN(CCCn2c3ccccc3c3ccccc32)C[C@H](C)N1", "fluorescence, % of fluorescein control": "-0.0455% [at 46 µM] (inactive)"}, {"molecule": "O=C1Cc2ccccc2N1c1c(Cl)cccc1Cl", "fluorescence, % of fluorescein control": "0.0006% (inactive)"}, {"molecule": "Cc1cc(O)ccc1O", "fluorescence, % of fluorescein control": "0.0622% (inactive)"}, {"molecule": "CC1(C)[C@H](C(=O)O)N2C(=O)C[C@H]2S1(=O)=O", "fluorescence, % of fluorescein control": "-0.0513% [at 46 µM] (inactive)"}, {"molecule": "CCCCC(CC)COP(=O)(O)O", "note": "(stereo unspecified)", "fluorescence, % of fluorescein control": "-0.0789% [at 95.7 µM] (inactive)"}, {"molecule": "c1ccc2sc(SN(C3CCCCC3)C3CCCCC3)nc2c1", "fluorescence, % of fluorescein control": "0.0336% [at 95.7 µM] (inactive)"}, {"molecule": "CCCCCCCCOc1ccc(C(=O)O)cc1", "fluorescence, % of fluorescein control": "-0.113% (inactive)"}, {"molecule": "C[C@H]1c2cccc(O)c2C(O)=C2C(=O)[C@]3(O)C(O)=C(C(N)=O)C(=O)[C@@H](N(C)C)[C@@H]3[C@@H](O)[C@@H]21", "fluorescence, % of fluorescein control": "-0.0778% [at 46 µM] (inactive)"}, {"molecule": "CCCC(C(=O)OCCN(CC)CC)(c1ccccc1)c1ccccc1", "fluorescence, % of fluorescein control": "0.122% [at 46 µM] (inactive)"}, {"molecule": "O=C(CCCN1CC=C(n2c(=O)[nH]c3ccccc32)CC1)c1ccc(F)cc1", "fluorescence, % of fluorescein control": "-0.249% [at 46 µM] (inactive)"}, {"molecule": "C=CCc1ccccc1OCC(O)CNC(C)C", "note": "(stereo unspecified)", "fluorescence, % of fluorescein control": "0.0327% [at 46 µM] (inactive)"}, {"molecule": "CN(C)CCC=C1c2ccccc2C=Cc2ccccc21", "fluorescence, % of fluorescein control": "0.0215% [at 46 µM] (inactive)"}, {"molecule": "N#CCc1ccc(Cl)cc1Cl", "fluorescence, % of fluorescein control": "0.133% (inactive)"}, {"molecule": "O=C(/C=C/c1ccccc1)OCCc1ccccc1", "fluorescence, % of fluorescein control": "-0.0284% (inactive)"}, {"molecule": "CC(C)(c1ccccc1)c1ccccc1", "fluorescence, % of fluorescein control": "0.067% (inactive)"}, {"molecule": "CCOc1ccc(Cc2nccc3cc(OCC)c(OCC)cc23)cc1OCC", "fluorescence, % of fluorescein control": "0.127% [at 18.6 µM] (inactive)"}, {"molecule": "CCCCCCCCC(CCCCCC)C(=O)O", "note": "(stereo unspecified)", "fluorescence, % of fluorescein control": "-0.134% (inactive)"}, {"molecule": "Oc1c(I)cc(I)c2cccnc12", "fluorescence, % of fluorescein control": "-0.0896% [at 46 µM] (inactive)"}, {"molecule": "CC(=O)NC1(c2cccc(F)c2)CCN(CC[C@@]2(c3ccc(Cl)c(Cl)c3)CN(c3ccccc3)C(=O)CO2)CC1", "fluorescence, % of fluorescein control": "0.0015% (inactive)"}, {"molecule": "CN1C(=O)c2ccccc2C1=O", "fluorescence, % of fluorescein control": "0.112% (inactive)"}, {"molecule": "CC(=O)Oc1ccc([N+](=O)[O-])cc1CCl", "fluorescence, % of fluorescein control": "-0.0627% (inactive)"}, {"molecule": "C=C(C)C(=O)OCCOCCOC(=O)C(=C)C", "fluorescence, % of fluorescein control": "-0.274% (inactive)"}, {"molecule": "CC(=O)N/N=C/c1ccc([N+](=O)[O-])o1", "fluorescence, % of fluorescein control": "-0.112% [at 46 µM] (inactive)"}, {"molecule": "CC1(C)O[C@@H]2C[C@H]3[C@@H]4C[C@H](F)C5=CC(=O)C=C[C@]5(C)[C@H]4[C@@H](O)C[C@]3(C)[C@]2(C(=O)CO)O1", "fluorescence, % of fluorescein control": "-0.107% [at 18.6 µM] (inactive)"}]}]}
